Screens: PubChem BioAssay, National Center for Advancing Translational Sciences (NCATS)
A selection: hits, their analogues and other compounds. The true share with any hit is near 6.5%.
HCMV inh: inhibitors of human cytomegalovirus; HFF cells, HCMV-luciferase reporter, 72 h; active compounds read low; activity change, negative = inhibition, % at 57.5 µM; 410,000 tested, 4.5% active; AID 1259415; in the data active = activity change below about -60%; inconclusive = no clear call, values can overlap the other calls; inactive = above about -39%
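Compounds were evaluated in HFFs infected with an HCMV luciferase reporter virus (MOI 1 PFU/cell). Luciferase in lysates collected 72 h post infection served as the replication measure.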
Vaccinia Venus: inhibitors of vaccinia virus (Venus reporter). Vaccinia virus Venus reporter expression, fluorescence. Potency, µM (series often up to 36.5 µM), for the others: top-dose activity change, negative = inhibition, hits mostly inhibitors. 330,000 tested, 0.46% active; calls by dose curve; tested in A549 cells; also: potency is read from the fitted curve at half-maximal effect; nearly all actives have a fitted effect of over 30% in size
FMDV antiviral: blocks foot and mouth disease virus; FMDV antiviral cell-based qHTS; Potency, µM (doses to about 57.9 µM), without a hit: at the top dose activity change, negative = inhibition, usual class: inhibitors; 410,000 tested, 1.2% active; calls by dose curve; tested in HEK293T cells; also: read-out not given here; potency is read from the fitted curve at half-maximal effect; nearly all actives have a fitted effect of over 45% in size
VACV mCherry inh: vaccinia inhibition (mCherry reporter) | Vaccinia virus mCherry reporter infection, fluorescence | Potency, µM (titrated, usually from 36.5 µM), for inactives: at the top dose activity change, negative = inhibition, actives largely listed as inhibitors | 310,000 tested, 0.63% active | AID 720579; calls by dose curve; tested in A549 cells; also: potency is read from the fitted curve at half-maximal effect; nearly all actives have a fitted effect of over 35% in size
Marburg entry inh: blocks Marburg virus binding to or entry into cells. Marburg virus pseudotyped entry inhibition, cell reporter. Potency, µM (highest dose often 37.8 µM), inactives show at the top dose activity change, negative = inhibition, usual class: inhibitors. 300,000 tested, 1.8% active; calls by dose curve; tested in HEK293 cells; also: potency is read from the fitted curve at half-maximal effect
Lassa entry inh: Lassa virus entry inhibition | Lassa virus pseudotype entry inhibition, cell reporter | 300,000 tested, 1.2% active | Potency, µM (titrated, usually from 37.9 µM), without a hit: at the top dose activity change, negative = inhibition, most hits filed as inhibitors; calls by dose curve; tested in HEK293 cells; also: potency is read from the fitted curve at half-maximal effect; nearly all actives have a fitted effect of over 50% in size
* hit, by the source's call; i = inactive; ? = inconclusive; . = no result shown; [ ] = another dose, or the depositor's remark. % is scaled to controls: 0 for no effect and ±100 for the full control effect.

SMILES | HCMV inh | Vaccinia Venus | FMDV antiviral | VACV mCherry inh | Marburg entry inh | Lassa entry inh
COC(=O)/C=C1\SC(=NC(=O)c2cccc([N+](=O)[O-])c2)NC1=O | 4.0 | 0.0% | 14.1µM* | i | 3.2%[46.1 µM] | -1.4%[46.1 µM]
O=C(NCC1CCCO1)/C(=C\c1cccc([N+](=O)[O-])c1)NC(=O)c1ccccc1 (centres undefined) | 20.3 | -5.1% | -3.2% | -10.1% | -9.0%[46.1 µM] | 1.2%
Cc1ccc(S(=O)(=O)N2CCCCC2)cc1NCC(=O)Nc1ccc(Br)cc1F | -85.8* | ? | ? | ? | . | .
Cc1ccc(NCC(=O)N/N=C/c2cccc(Oc3ccccc3)c2)cc1 | ? | ? | ? | ? | 4.2% | 2.31µM*
Cc1cc(=O)oc2cc(CN3C(=O)C(=O)c4cc(F)ccc43)ccc12 | -38.5 | . | . | . | . | .
Cc1ccc(N(C(=O)CNC(=O)c2ccco2)C(C(=O)NC2CCCC2)c2ccncc2)cc1F (centres undefined) | 17.9 | -1.4% | -13.3% | -14.8% | 4.3%[46.1 µM] | 0.4%
COc1ccc(N(CC(=O)N2CCN(c3cccc(C)c3)C(C)C2)S(=O)(=O)c2c(C)n[nH]c2C)cc1 (centres undefined) | -76.5* | -18.5% | -24.7% | i | ? | ?
Cc1cccnc1NC(=O)c1sc2ccccc2c1Cl | 44.6 | -19.9% | -7.5% | -4.6% | ? | ?
CCOC(=O)C1CCCN(C(=O)c2ccc(NC(=O)c3nsc4ccccc34)cc2)C1 (centres undefined) | 69.4 | -15.0% | 23.2% | 0.4% | . | ?
CCc1ccc(C(c2ccccc2)c2c(C)[nH]c3ccccc23)s1 (centres undefined) | -62.0* | -12.6% | -29.0% | -13.3% | . | 3.8%[46.1 µM]
COc1ccc(COC(=O)C2=C(C)NC(=O)NC2c2ccc(O)c(OC)c2)cc1 (centres undefined) | -68.1* | -16.8% | . | i | -8.2% | ?
Cc1ccc(CN2C[C@H](Sc3ccccn3)C[C@H]2C(=O)Nc2ccc3sc(C)nc3c2)s1 | . | ? | 5.1% | -7.2% | . | .
C=CCN1C(=O)[C@]2(OCCC=C[C@@H]2C)c2cc(OC)ccc21 | . | . | . | . | 37.0%[14.2 µM] | .
CCN1CCN(c2ccc(NC(=O)CCc3c(C)nc4c(-c5ccc(F)cc5)c(C)nn4c3C)cc2)CC1 | -60.2* | ? | -25.8% | ? | . | .
COc1cc(C2NCC(c3ccc(Cl)cc3Cl)c3c2[nH]c2ccccc32)cc(OC)c1OC (centres undefined) | ? | -19.7% | -28.3% | -25.1% | 15.8µM* | ?
COc1ccc(Cl)cc1-c1nc(-c2ccc(NC(=O)c3ccncc3)cc2)no1 | -36.4 | 4.8% | -20.4% | -7.5% | -12.1% | -17.2%
COc1cccc(C=NNc2nnc(NN=Cc3cccc(OC)c3OC)c3ccccc23)c1OC | 122.4 | -5.1% | 20µM* | -5.4% | ? | ?
CC(C)C[C@H]1C(=O)N2CCCC2[C@]2(O)O[C@](NC(=O)[C@@H]3C=C4c5cccc6[nH]c(Br)c(c56)C[C@H]4N(C)C3)(C(C)C)C(=O)N12 (some centres undefined) | . | . | . | . | 10µM* | .
Cc1ccc(C)c(CN2CCC(CNC(=O)C(CC(C)C)N3Cc4ccccc4C3=O)CC2)c1 (centres undefined) | -34.3 | -18.5% | -16.7% | -22.2% | . | -26.7%[46.1 µM]
COc1cccc(-c2cncnc2NCc2cccs2)c1 | . | . | -18.3% | . | . | .
COc1cccc(-c2nc(SCc3cc(=O)c4ccc(C)c(C)c4[nH]3)n[nH]2)c1 | -16.0 | -12.7% | ? | -6.4% | . | -4.2%[46.1 µM]
CC1CC(C)CN(C(=O)c2ccc(S(=O)(=O)N3CC(C)CC(C)C3)cc2)C1 (centres undefined) | -65.0* | -4.6% | -19.9% | -17.6% | ? | ?
O=S1(=O)CCOC[C@H](Cc2ccccc2)N1Cc1cccc(F)c1 | -18.3 | -15.0% | -14.7% | -5.5% | . | .
O=S(=O)(c1ccc(Cl)cc1)N1CCN=C1SCc1cccc(Cl)c1 | -62.0* | -26.0% | ? | -6.1% | -15.9% | ?
CCOC(=O)/C=c1\s/c(=C\c2ccc3cc(OC)ccc3c2)c(=O)n1CC(=O)NCc1ccc2c(c1)OCO2 | -100.0* | 6.5% | 19.9% | -7.7% | -21.8%[46.1 µM] | 3.1%
SMILES | HCMV inh | Vaccinia Venus | FMDV antiviral | VACV mCherry inh | Marburg entry inh | Lassa entry inh
O=C(NC1CC1)C1CCN(S(=O)(=O)c2ccc(Cl)c([N+](=O)[O-])c2)CC1 | -102.7* | . | ? | . | . | .
CCn1c(SCC(=O)N/N=C/C=C/c2ccco2)nc2ccccc21 | 28.2 | . | -19.6% | . | -21.2% | -9.2%
CCCOc1ccc(C(=O)NC(=S)NCc2cccnc2)cc1 | -64.7* | -21.6% | -20.2% | -15.6% | 0.2% | -16.7%
Cc1ccc(S(=O)(=O)NCc2ccc(C(=O)N3CCN(Cc4ccccc4)CC3)cc2)cc1 | -92.9* | ? | . | -26.9% | ? | ?
COc1ccc(OC)c(-c2cc(Cl)c3c(c2)CC(CNC(=O)C(C)N2CCOCC2)O3)c1 (centres undefined) | . | 8.1% | 8.0% | -10.9% | . | .
O=[N+]([O-])c1ccc(C=Nc2ccc(Cl)c([N+](=O)[O-])c2)s1 | -98.6* | . | . | . | . | .
COc1ccc(OC)c(NC(=O)Cc2coc3ccc(C(C)C)cc23)c1 | -6.7 | -9.3% | -15.3% | -6.8% | -29.3%[46.1 µM] | -4.8%[46.1 µM]
COc1ccc(N2CCN(C(CNS(=O)(=O)c3ccc(OC)c(C)c3)c3ccco3)CC2)cc1 (centres undefined) | -28.0 | -15.8% | -3.2% | -15.5% | . | 5.62µM*
